Compound activity: PubChem BioAssay, several laboratories
This is a sample that favours compounds with a hit; in the whole collection about 1.8% have one here.
PGE2 EP2 inh = blocks the human prostaglandin E2 receptor EP2 | P43116 | C6 glioma cells expressing human EP2, cAMP TR-FRET; cells stimulated with saturating PGE2 | inhibition, % at 25 µM | 260,000 tested, 0.52% active | AID 1422;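 active means percent inhibition above 40 after rounding to a whole number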;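 further: rat C6 glioma host cells with rolipram phosphodiesterase inhibitor present; the protocol text gives 20 µM as final concentration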
eIF4E 4G PPI = inhibitors of eIF4E and eIF4G interaction in translation initiation; P63073+Q04637; TR-FRET eIF4E-eIF4GI(517-606) binding, 2 h; inhibition, % at 21.7 µM; 220,000 tested, 0.37% active; AID 782;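 active means inhibition above about 30%, limit read from the data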;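 further: 0% = full FRET control wells and 100% = background wells lacking eIF4GI fragment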
Target sequence (P63073 whole entry, looked up, the tested form may be a part): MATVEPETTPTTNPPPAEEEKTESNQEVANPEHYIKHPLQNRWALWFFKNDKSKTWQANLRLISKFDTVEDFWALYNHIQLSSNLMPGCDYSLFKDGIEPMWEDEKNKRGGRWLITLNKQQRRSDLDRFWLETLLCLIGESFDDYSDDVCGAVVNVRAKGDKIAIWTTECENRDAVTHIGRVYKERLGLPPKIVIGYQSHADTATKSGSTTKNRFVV
Target sequence (Q04637 whole entry, looked up, the tested form may be a part): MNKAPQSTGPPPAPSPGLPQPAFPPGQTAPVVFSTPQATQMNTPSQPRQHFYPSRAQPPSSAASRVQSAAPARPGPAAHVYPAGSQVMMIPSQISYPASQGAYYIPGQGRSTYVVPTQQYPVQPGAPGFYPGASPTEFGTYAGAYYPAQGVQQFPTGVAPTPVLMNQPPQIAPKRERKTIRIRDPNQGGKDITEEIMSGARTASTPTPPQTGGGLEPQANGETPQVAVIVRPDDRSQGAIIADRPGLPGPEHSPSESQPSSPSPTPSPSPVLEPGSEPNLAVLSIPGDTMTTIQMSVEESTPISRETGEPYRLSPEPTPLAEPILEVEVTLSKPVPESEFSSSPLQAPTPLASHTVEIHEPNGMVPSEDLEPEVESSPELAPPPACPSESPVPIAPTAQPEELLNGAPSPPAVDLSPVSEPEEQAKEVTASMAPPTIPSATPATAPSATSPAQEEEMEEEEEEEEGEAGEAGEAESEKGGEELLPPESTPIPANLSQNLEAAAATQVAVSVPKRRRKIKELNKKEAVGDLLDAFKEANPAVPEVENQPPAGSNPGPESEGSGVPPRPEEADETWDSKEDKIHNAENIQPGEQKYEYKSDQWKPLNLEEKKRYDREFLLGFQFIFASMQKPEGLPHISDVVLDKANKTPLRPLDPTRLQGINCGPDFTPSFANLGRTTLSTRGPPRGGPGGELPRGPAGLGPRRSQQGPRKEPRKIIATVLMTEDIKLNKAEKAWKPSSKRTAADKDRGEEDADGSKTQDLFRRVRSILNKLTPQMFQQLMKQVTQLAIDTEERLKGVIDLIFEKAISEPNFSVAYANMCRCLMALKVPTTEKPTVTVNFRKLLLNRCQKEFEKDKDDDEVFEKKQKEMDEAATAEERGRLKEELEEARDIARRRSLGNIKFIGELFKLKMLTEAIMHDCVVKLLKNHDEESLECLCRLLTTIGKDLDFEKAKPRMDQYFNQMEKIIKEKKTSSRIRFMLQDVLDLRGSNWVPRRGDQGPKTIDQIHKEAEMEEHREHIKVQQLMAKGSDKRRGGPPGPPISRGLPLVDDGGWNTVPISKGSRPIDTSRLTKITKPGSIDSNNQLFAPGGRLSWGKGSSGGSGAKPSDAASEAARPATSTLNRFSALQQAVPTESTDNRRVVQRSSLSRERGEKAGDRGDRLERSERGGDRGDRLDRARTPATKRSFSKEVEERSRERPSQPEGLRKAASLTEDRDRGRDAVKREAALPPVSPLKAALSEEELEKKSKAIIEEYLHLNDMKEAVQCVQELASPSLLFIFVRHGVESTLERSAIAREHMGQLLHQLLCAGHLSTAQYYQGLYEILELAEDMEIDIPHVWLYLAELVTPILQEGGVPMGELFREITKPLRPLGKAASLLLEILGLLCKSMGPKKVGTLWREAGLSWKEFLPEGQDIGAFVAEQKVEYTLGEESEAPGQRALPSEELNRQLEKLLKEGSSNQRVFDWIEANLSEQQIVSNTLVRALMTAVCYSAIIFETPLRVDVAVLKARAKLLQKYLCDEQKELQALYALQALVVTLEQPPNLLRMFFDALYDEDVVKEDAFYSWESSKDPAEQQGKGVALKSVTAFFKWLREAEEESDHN
EP2 modulator = modulators of human EP2 prostaglandin E2 receptor; P43116; EP2-expressing cells, cAMP HTRF FRET, PGE2 co-stimulation; induction, % at 25 µM; 260,000 tested, 0.83% active; AID 940;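 active means compounds whose cAMP rise, as percent of the full-agonist control response, exceeds 60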;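 further: rat C6 glioma line stably carrying human EP2 under a CMV promoter; the protocol text gives 20 µM as final concentration; 100% = response of wells given 1 µM PGE2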
PERK inh = blocks human PERK kinase | AID 1416 | 220,000 tested, 0.17% active | inhibition, % at 5.6 µM | Q9NZJ5 | CHO PERK-DD fusion, SEAP luminescence translation reporter;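 active means inhibition above the mean inhibition of all tested compounds plus 3 SD, set separately per screening campaign, cut at about 2.9% in these data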;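 further: PERK kinase domain activated by AP20187 dimerizer at 100 nM; 0% = DMSO with dimerizer and 100% = rapamycin at 8.4 µM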
EP2 cAMP induct = EP2 receptor cAMP induction, counter-screens negative | shares compounds with EP2 modulator | C6 glioma EP2 cells, cAMP HTRF induction; plus low (about EC15) PGE2 agonist | calls only at 20 µM (by protocol) | 1,300 tested, 47% active | AID 1080;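 active means cAMP induction above 50% in the main assay while under 30% in all four parallel counter assays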;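 further: rat C6 glioma cells stably expressing human EP2 receptor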
Numbers without * were called inactive.

`Cc1noc(C)c1CSc1ncnc2sc3c(c12)CCC(C)C3` (centres undefined) gave PGE2 EP2 inh 14, eIF4E 4G PPI 5, EP2 modulator 70*, PERK inh 1 and EP2 cAMP induct inactive.
Cc1nc(N(C)C)c2sc(=S)n(Cc3ccccc3)c2n1 was read as PGE2 EP2 inh 3, eIF4E 4G PPI 4, EP2 modulator 76*, PERK inh 0 and EP2 cAMP induct active.
O=C1CCc2cc(S(=O)(=O)N(Cc3ccncc3)C3CC3)ccc2N1 was read as PGE2 EP2 inh 3 and EP2 modulator -60.
`O=C(CN1CCCCCC1)Nc1ccccc1Oc1ccccc1` gave PGE2 EP2 inh 9, eIF4E 4G PPI 4, EP2 modulator 70*, PERK inh 1 and EP2 cAMP induct active.
`Cn1ncc(Br)c1C(=O)Nc1ccc(F)cc1F` gave PGE2 EP2 inh 10, eIF4E 4G PPI 2, EP2 modulator -9 and PERK inh 1.
CCOc1ccccc1C(=O)Nc1ccccc1-c1ccccc1 was read as PGE2 EP2 inh 6, eIF4E 4G PPI -29, EP2 modulator 78*, PERK inh -1 and EP2 cAMP induct active.
CC1CCc2nc(N)c(C#N)c(-c3ccco3)c2C1 (centres undefined) was read as PGE2 EP2 inh 14 and EP2 modulator 18.
`CC1=CC(C)(C)N(C(=O)Nc2ccccc2)c2ccccc21` gave PGE2 EP2 inh 9, eIF4E 4G PPI 16, EP2 modulator 18 and PERK inh 1.
CS[C@@]12C(=O)C[C@@]3(C)[C@@H](CC[C@@]3(O)C(=O)CO)[C@H]1CCC1=CC(=O)CC[C@]12C was read as PGE2 EP2 inh 51* and EP2 modulator 7.
Screening O=C1C2C(c3ccccc3)C=CC(c3ccccc3)C2C(=O)N1c1ccncc1 (centres undefined) returned PGE2 EP2 inh 1, eIF4E 4G PPI 0, EP2 modulator 65*, PERK inh -1 and EP2 cAMP induct inactive.
Screening CCCc1n(CC)c2ccccc2[n+]1CC(O)COc1ccc(Cl)cc1 (centres undefined) returned PGE2 EP2 inh 6 and EP2 modulator -3.
For COC(=O)Cc1[nH]nc2c1C(c1cccc(F)c1)C(C#N)=C(N)O2 (centres undefined) the results were PGE2 EP2 inh 9 and EP2 modulator -18.
Screening Nc1cc(Cl)ccc1Oc1ccc(Cl)cc1 returned PGE2 EP2 inh 0, eIF4E 4G PPI 7, EP2 modulator 66*, PERK inh 0 and EP2 cAMP induct inactive.
For CC(=O)Nc1nnc(CCN2CCCCC2)s1 the results were PGE2 EP2 inh 5, eIF4E 4G PPI -15, EP2 modulator 72*, PERK inh 1 and EP2 cAMP induct inactive.
For COc1ccc(-n2cccc2/C=C2\C(=N)N3N=C(C(C)C)SC3=NC2=O)cc1 the results were PGE2 EP2 inh 4, eIF4E 4G PPI 4, EP2 modulator -12 and PERK inh 0.
`COc1ccc(-c2nc3ccccc3n2Cc2ccccc2)cc1` gave PGE2 EP2 inh 13, eIF4E 4G PPI 5, EP2 modulator 69*, PERK inh -1 and EP2 cAMP induct active.
Screening COc1ccc2c(COC(=O)c3n[nH]c4ccccc34)cc(=O)oc2c1 returned PGE2 EP2 inh 10, eIF4E 4G PPI -3, EP2 modulator 75*, PERK inh -1 and EP2 cAMP induct inactive.
For COc1ccc(-[n+]2c(C)cc(/C=C3\Sc4ccccc4N3C)cc2C)cc1 the results were PGE2 EP2 inh 15, eIF4E 4G PPI 6, EP2 modulator -87 and PERK inh -1.
Cc1cccnc1N(C(=O)Nc1ccccc1)C1=NCC(C)(C)S1 was read as PGE2 EP2 inh 9, eIF4E 4G PPI -5, EP2 modulator 86*, PERK inh -1 and EP2 cAMP induct active.
COc1ccc(C2=NN(C(=O)c3cccs3)C(c3ccccc3O)C2)cc1 (centres undefined) was read as PGE2 EP2 inh 7, eIF4E 4G PPI 4, EP2 modulator 71*, PERK inh 2 and EP2 cAMP induct active.
For CC1(C)Oc2ccc(C(=O)N3CCOCC3)cc2N(CC(=O)N2CCOCC2)C1=O the results were PGE2 EP2 inh 19, eIF4E 4G PPI -11, EP2 modulator 74*, PERK inh 1 and EP2 cAMP induct inactive.
For COc1cc(OC)cc(-c2nc(N)n[nH]2)c1 the results were PGE2 EP2 inh 17, eIF4E 4G PPI -9, EP2 modulator 68*, PERK inh 1 and EP2 cAMP induct inactive.
For CCCCc1nc(N2CCOCC2)c(C#N)c2c1CCCC2 the results were PGE2 EP2 inh 11, eIF4E 4G PPI 0, EP2 modulator 79*, PERK inh 1 and EP2 cAMP induct inactive.
For CCn1c2cc(C)sc2c2cnn(CC(=O)NCc3ccccc3OC)c(=O)c21 the results were EP2 modulator -16.
O=C1CC(N2CCN(Cc3ccc4c(c3)OCO4)CC2)C(=O)N1c1cccc2ccccc12 (centres undefined) was read as PGE2 EP2 inh 3, eIF4E 4G PPI 0, EP2 modulator -57 and PERK inh 1.
Cc1ccc(C2(O)CCN(CCNC(=O)c3csc(C)c3)CC2)cc1 was read as PGE2 EP2 inh 9 and EP2 modulator -22.
COc1ccccc1N1CCN(C(=O)Cn2nc(C(F)(F)F)c3c2CCCC3)CC1 was read as PGE2 EP2 inh 12 and EP2 modulator -16.
Fc1ccc(C(c2ccc(F)cc2)N2CCN(C/C=C/c3ccccc3)CC2)cc1 was read as PGE2 EP2 inh 8, eIF4E 4G PPI 5, EP2 modulator 46, PERK inh 0 and EP2 cAMP induct inactive.
Screening CC1C(=O)C(C)C(c2ccco2)NC1c1ccco1 (centres undefined) returned PGE2 EP2 inh 6, eIF4E 4G PPI 3, EP2 modulator 13 and PERK inh 1.
Screening CCn1nnc(NC(=O)COc2cccc(C)c2)n1 returned PGE2 EP2 inh 4 and EP2 modulator -28.
For O=C(Nc1ccccc1Cl)N1CCSc2ccccc21 the results were PGE2 EP2 inh 9, eIF4E 4G PPI 2, EP2 modulator 77*, PERK inh 0 and EP2 cAMP induct active.
CCn1c(=NC(=O)c2ccc(S(=O)(=O)N(C)C)cc2)sc2cccc(OC)c21 was read as PGE2 EP2 inh 12, eIF4E 4G PPI 6, EP2 modulator 76*, PERK inh 1 and EP2 cAMP induct inactive.
For Cc1ccc(O)c(N=Cc2cc(Cc3ccccc3)cc([N+](=O)[O-])c2O)c1 the results were PGE2 EP2 inh 6, eIF4E 4G PPI 9, EP2 modulator 69*, PERK inh 0 and EP2 cAMP induct inactive.
`COc1ccccc1-[n+]1c(C)cc(/C=C2\Sc3ccccc3N2C)cc1C` gave PGE2 EP2 inh 9, eIF4E 4G PPI -2, EP2 modulator -6 and PERK inh -2.
Screening COc1ccc(CSC2=C(C#N)C(=O)NC3(CCCCC3)S2)cc1 returned PGE2 EP2 inh 37, EP2 modulator 54 and EP2 cAMP induct inactive.
